Legend:
Assay in all cases: PBM binding z-score (relative to random genomic background probes); higher = stronger binding; sequences stand for … in GC…GCGATTGACAGCGTAGAATGAAGG
[1] = test system: RARb homodimer (NR concentration 270 nM)
Outline: (§1)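 Scanned fluorescence from custom Agilent 4×180K protein-binding microarrays was regression-normalized. Binding z-scores use random background probes as reference. Ligand-free nuclear receptor dimers were incubated on the arrays for 1 h and detected with antibodies against each partner (one per run).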

[2] = test system: RARg:RXRa (NR concentration 270 nM, RXRa partner concentration 90 nM)
Outline: as §1

[3] = test system: RARg homodimer (NR concentration 270 nM)
Outline: as §1

[4] = test system: RXRa DBDmut IVT, anti-RXR (DBD mutation: RXRa K156A/R161A, NR concentration 90 nM)
Outline: as §1

[5] = test system: RXRa homodimer (NR concentration 180 nM)
Outline: as §1

[6] = test system: THRa:RXRa (NR concentration 90 nM, RXRa partner concentration 90 nM)
Outline: as §1

[7] = test system: THRa homodimer (NR concentration 90 nM)
Outline: as §1

[8] = test system: VDR homodimer (NR concentration 270 nM)
Outline: as §1

| Sequence | PBM binding z-score [1] | PBM binding z-score [2] | PBM binding z-score [3] | PBM binding z-score [4] | PBM binding z-score [5] | PBM binding z-score [6] | PBM binding z-score [7] | PBM binding z-score [8] |
| --- | --- | --- | --- | --- | --- | --- | --- | --- |
| AATACAGGCTCACTAGGCCAGAGTAGGTACGAAT | -0.345 | -0.402 | -0.0557 | -0.214 | -0.169 | -0.688 | -0.397 | -0.126 |
| CCTATTGGGCCATTCAGAGGTCATTGATCATATG | 4.13 | 4.69 | 3.34 | 1.48 | 3.41 | 3.37 | 1.54 | 3.79 |
| CAAACTAGGTCAAAGGTCATAGTCGAGCCAACCA | 5.28 | 8.65 | 6.91 | 2.92 | 10.3 | 4.84 | 1.91 | 3.55 |
| ATCGAAAGGTCGTGAGGTGAGTCTACAGAAAGGC | 3.17 | 4.64 | 3.92 | 1.06 | 5.19 | 3.48 | 1.43 | 1.09 |
| CCTACTAGGCCACGAAAGGTCATTGATTCAGTGA | 4.71 | 4.9 | 4.91 | 1.22 | 5.5 | 3.85 | 1.29 | 2.66 |
| ACTTACGGGTCAACGAGGTTATAGTACGCGTATA | 3.9 | 5.7 | 5.01 | 2.85 | 6.32 | 4.14 | 1.34 | 4.38 |
| ATCCCTAGGTAAAGTTCAGTGAAAGATCGATAGA | 2.36 | 1.81 | 1.95 | 1.28 | 1.16 | 1.07 | 0.22 | 2.35 |
| ATATGTAGGTTAGCTGGGGTCATTGAGACTAGGC | 3.66 | 4.03 | 2.91 | 1.82 | 5.63 | 4.83 | 3.21 | 5.12 |
| CGTCCAAGGTCAAGGTCATTGAAAGAGACTCGAA | 5.3 | 7.02 | 7.64 | 3.89 | 7.4 | 4.39 | 3.82 | 5.11 |
| CCGACTGGGGCAGAAAGGTTACCACACCATCCGG | 2.28 | 1.77 | 1.41 | -0.654 | 1.84 | 1.01 | -0.368 | -0.223 |
| CGTCCAAGGTCAAGGTCAGTGAAAGAGACTCGAA | 5.29 | 6.79 | 7.8 | 3.95 | 6.28 | 4.39 | 3.78 | 2.89 |
| CAAACTAGGTCACCGGATGGTCAAAGTCCGCATG | 4.02 | 5.82 | 5.58 | 1.74 | 4.05 | 3.57 | 1.85 | 1.1 |
| CCTAGTAGGTCAAGGTCACACACGCTATAGGTAC | 5.28 | 6.17 | 7.17 | 2.82 | 6.23 | 4.3 | 4.17 | 3.86 |
| ATACCAAGGTGATCGAGAGGTCGTTGATACTAAC | 1.77 | 2.91 | 1.06 | 0.829 | 1.71 | 2.59 | 0.902 | 1.98 |
